From PubChem BioAssay come the findings set out here.

Experiment [1] concerns Wnt5a (protein binding on small-molecule microarray). As to the kind of experiment: small molecules binding Wnt5a protein – biophysical, small-molecule microarray, 635/667 nm fluorescence, primary screen (AID 1142).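 Note: fluorescence read at 667 nm with signal to noise per printed feature.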 The settings on record: 635 nm fluorescence, higher = more signal.
Experiment [2] in a line: ATP-based viability of Huh7 replicon cells – cell-based, CellTiter-Glo luminescence, basal, 48 h, cytotoxicity control for HCV replication inhibitor project, primary screen (AID 1143).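 Note: Huh7 hepatoma cells carrying a hepatitis C replication reporter with no stimulus; test concentration not given here.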 The settings on record: higher = more signal, called active from +8 up or from −8 down. On the technique in general: In antiviral work, replicon cells carry a viral genome segment that copies itself.

A short description of experiment [3]: Pseudomonas biofilm growth suppression – PAO1 strain, BacTiter-Glo luminescence, LB-PBS, primary screen (AID 1144). The following applies: P. aeruginosa PAO1 biofilm, 12 h, higher = more signal.
Experiment [4] in a line: basal CRE-LacZ reporter activity in PC12 – cell-based, unstimulated, primary screen (AID 1145). The following applies: no forskolin, luminescence, 4.5 h, higher = more signal, called active from +8 up or from −8 down.
Experiment [5] is described as follows: forskolin-driven CRE-LacZ activity in PC12 – cell-based, CRE-LacZ reporter, forskolin-stimulated, primary screen (AID 1146).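 Note: PC12 cells with 6xCRE LacZ reporter stimulated by forskolin 10 µM; beta-galactosidase reporter signal reflecting CREB driven transcription.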 The settings on record: luminescence, 4.5 h, higher = more signal, called active from +8 up or from −8 down.
Experiment [6] concerns the target Streptavidin (Streptomyces avidinii) (UniProt P22629). As to the kind of experiment: compounds binding control protein streptavidin – biophysical, small-molecule microarray, 635/667 nm fluorescence, artefact control for SMM compound annotation, primary screen (AID 1147).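 Note: signal reflects streptavidin binding to arrayed compounds as a control protein.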 The following applies: higher = more signal.
Experiment [7] can be described thus: probe aInhba binding on compound microarray – biochemical, small-molecule microarray, 635/667 nm fluorescence, primary screen (AID 1148).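 Note: score merges 667nm spot fluorescence with signal-to-noise for antibody binding to printed compounds.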 The following applies: higher = more signal.
Experiment [8] concerns the target Torsin-1A (Homo sapiens) (UniProt O14656). As to the kind of experiment: TOR1A wild-type binding on microarray – cell lysate, small-molecule microarray, lysate, 635/667 nm, primary screen (AID 1149). The following applies: COS7 hTOR1A-WT lysate, 635 nm fluorescence, higher = more signal.
The target is the same in experiment [9]. The experiment is described as follows: torsin A mutant lysate binding on microarrays – cell lysate, small-molecule microarray, COS7 lysate, 635/667 nm fluorescence, primary screen (AID 1150).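 Note: score pools 667 nm emission and signal to noise measuring lysate protein binding.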 The following applies: COS7 hTOR1A mutant lysate, 635 nm fluorescence, higher = more signal.
Experiment [10] deals with Sonic hedgehog protein (Shh). As to the kind of experiment: Sonic hedgehog microarray binding compounds – biochemical, small-molecule microarray, 635/667 nm fluorescence, primary screen (AID 1151).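 Note: Shh protein binding to compounds spotted on small-molecule microarray slides; score combines spot fluorescence intensity with signal-to-noise across triplicate slides.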 The settings on record: 635 nm fluorescence, higher = more signal.

Activity calls are given as the source filed them. Unless noted, the rule behind the calls is not given here.

Streptavidin (Streptomyces avidinii), sequence (P22629 whole entry, looked up): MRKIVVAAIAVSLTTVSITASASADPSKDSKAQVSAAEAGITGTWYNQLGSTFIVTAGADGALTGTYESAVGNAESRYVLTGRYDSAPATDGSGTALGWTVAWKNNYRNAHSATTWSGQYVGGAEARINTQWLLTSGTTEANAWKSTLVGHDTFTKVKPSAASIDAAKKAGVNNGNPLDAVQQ
Torsin-1A (Homo sapiens), sequence (O14656 whole entry, looked up): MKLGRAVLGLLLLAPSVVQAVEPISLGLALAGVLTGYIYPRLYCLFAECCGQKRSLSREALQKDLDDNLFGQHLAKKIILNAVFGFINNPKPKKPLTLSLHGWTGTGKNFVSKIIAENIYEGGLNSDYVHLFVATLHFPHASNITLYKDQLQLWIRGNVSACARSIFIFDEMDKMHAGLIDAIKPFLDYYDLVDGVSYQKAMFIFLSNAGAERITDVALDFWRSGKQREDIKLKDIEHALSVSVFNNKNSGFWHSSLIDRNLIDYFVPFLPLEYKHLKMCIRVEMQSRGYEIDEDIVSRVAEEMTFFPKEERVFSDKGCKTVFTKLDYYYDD

Regarding `COC(=O)[C@]1(CCC(=O)OC(C)(C)C)N=C(c2ccc(OCCCO)cc2)O[C@@H]1c1ccccc1N=[N+]=[N-]`, the composite z-score in [1] is 0.827; in [6] it was -0.0444; in experiment [7] it was -0.0658; in the experiment with Torsin-1A (Homo sapiens) [8] it was 0.154; with Torsin-1A (Homo sapiens) [9], 0.0612; in [10], 0.886. Also, the z-score in experiment [2] was -2.64 (inactive); in experiment [3], -0.192 (inactive); in experiment [4] it was 0.834 (inactive); in [5], 0.154 (inactive).

Consider `COC(=O)[C@H](Cc1ccc(O)cc1)N[C@@H](/C=C/C1CC1)[C@H](O)Cc1ccccc1`, for which the composite z-score was -0.377 in experiment [1]; -0.295 in experiment [6]; -0.153 in experiment [7]; -0.474 with Torsin-1A (Homo sapiens) [8]; 0.0615 with Torsin-1A (Homo sapiens) [9]; -0.142 in [10]. The z-score in [2] was -0.794 (inactive); in experiment [3] it was 0.814 (inactive); in experiment [4] it was 7.92 (inactive); in experiment [5] it was 1.6 (inactive).

For `O=C1C[C@@](C(=O)O)(c2ccc([N+](=O)[O-])cc2)[C@@H](c2ccc(CO)cc2)N1C1CCCCC1`, the composite z-score in experiment [1] was 0.239; in experiment [6] it was 0.856; in experiment [7], -0.0645; with Torsin-1A (Homo sapiens) [8], 0.298; in the experiment with Torsin-1A (Homo sapiens) [9], 0.371; in [10], 0.478. The z-score in experiment [2] was -3.27 (inactive); in [3], 0.381 (inactive); in [4], -0.179 (inactive); in experiment [5], -0.337 (inactive).

`C=C(COC)/C(=C/C[C@H](OC(C)=O)c1ccccc1OCCO)c1cc(C(=O)OC)ccc1OC`: the composite z-score in experiment [1] was 0.0266; in experiment [6], -0.432; in experiment [7], -0.0589; in the experiment with Torsin-1A (Homo sapiens) [8] it was -0.035; in the experiment with Torsin-1A (Homo sapiens) [9], 0.727; in experiment [10], 1.2. Moreover, the z-score in experiment [2] was -3.38 (inactive); in experiment [3] it was 0.0472 (inactive); in experiment [4], 14.7 (active); in [5], 0.659 (inactive).

On to `O=C1N(CCS(=O)(=O)c2ccccc2)c2ccccc2C[C@]12N=C(c1ccc(OCCCO)cc1)O[C@@H]2c1ccccc1`, for which the composite z-score in [1] was determined as 0.553; in [6], 0.404; in experiment [7], 0.0944; with Torsin-1A (Homo sapiens) [8], 0.903; with Torsin-1A (Homo sapiens) [9], 1.41; in experiment [10] it was 0.372. Further, the z-score was -1.62 (inactive) in [2], 0.851 (inactive) in experiment [3], 0.0219 (inactive) in [4] and -1.4 (inactive) in experiment [5].

`O=C1O[C@@H](c2ccccc2)[C@@H](c2ccccc2)N2[C@@H](c3ccc(OCCO)cc3)[C@]3(C(=O)Nc4ccc(C#CCCO)cc43)[C@@H](C(=O)O)[C@H]12`: the composite z-score is 0.529 in [1]; 1.84 in experiment [6]; 1.34 in experiment [7]; 0.892 with Torsin-1A (Homo sapiens) [8]; 0.203 with Torsin-1A (Homo sapiens) [9]; 0.688 in [10]. In addition, the z-score in experiment [2] was -0.579 (inactive); in experiment [3] it was -0.155 (inactive); in experiment [4] it was -0.761 (inactive); in [5], -0.0408 (inactive).

Regarding `[N-]=[N+]=Nc1ccccc1C[C@]1(C(=O)N2CCOCC2)N=C(c2ccc(OCCCO)cc2)O[C@H]1c1ccccc1N=[N+]=[N-]`, the composite z-score is 0.936 in experiment [1]; 1.79 in [6]; 0.0757 in experiment [7]; 1.32 with Torsin-1A (Homo sapiens) [8]; 0.946 with Torsin-1A (Homo sapiens) [9]; 1.76 in [10]. Besides, the z-score in [2] was -4.16 (inactive); in experiment [3] it was -0.781 (inactive); in experiment [4], 0.0686 (inactive); in experiment [5], -2.38 (inactive).
